This excerpt belongs to a sample that is enriched for hits.
CBX7 AlphaScr = CBX7 chromodomain binding inhibitors, primary screen, biochemical, AlphaScreen. Chromobox protein homolog 7 (Homo sapiens), O95931. AlphaScreen His6-CBX7 / biotin-H3K27me3 peptide binding; hits give low values. normalised signal (fraction of DMSO) (no concentration beside the values). hit rate 1.1% among 66,000. AID 1224903, 2016; in the data active means normalised signal below about 0.5
Target sequence (O95931 whole entry, looked up): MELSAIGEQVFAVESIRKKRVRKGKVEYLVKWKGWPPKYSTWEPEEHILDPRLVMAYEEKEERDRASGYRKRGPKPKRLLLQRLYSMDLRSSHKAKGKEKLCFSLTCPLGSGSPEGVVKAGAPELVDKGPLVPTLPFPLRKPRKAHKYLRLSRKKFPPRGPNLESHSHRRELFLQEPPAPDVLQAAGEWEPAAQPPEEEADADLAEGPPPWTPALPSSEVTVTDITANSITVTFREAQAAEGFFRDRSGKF
* = called active by the depositor.

SMILES	CBX7 AlphaScr
c1ccc(-c2csc(Nc3ncccn3)n2)nc1	0.0089*
CCN(CC)c1ccc(Nc2nc(-c3c(C)nc4ccccn34)cs2)cc1	0.076*
O=C(O)c1c[nH]c2ccc(S(=O)(=O)NCc3ccc4c(c3)OCO4)cc2c1=O	0.48*
O=C(Nc1nnc(Cc2ccc(Cl)cc2Cl)s1)c1cccs1	1.1
Cn1cnc2cc(NCc3ccc(Br)cc3)ccc21	0.91
COc1ccc(-c2nnc(NC(=O)c3ccc(S(=O)(=O)N4CCCC(C)C4)cc3)o2)cc1 (centres undefined)	0.73
CCC1=Nc2cc(C(=O)NCCCN3CCCCCC3)ccc2Sc2ccc(C)cc21	0.88
NC(=O)c1oc2ccccc2c1NC(=O)c1ccc(S(=O)(=O)N2CCCCC2)cc1	1
COc1ccc(OC)c(NC(=O)c2cc3c(n(-c4ccccc4)c2=O)CC(C)(C)CC3=O)c1	1.2
O=C(CC(C(=O)N1CCc2ccccc21)n1ccnc1)N1CCN(c2cccc(C(F)(F)F)c2)CC1 (centres undefined)	0.83
Cc1ccc(C(NC(=O)CCc2ccccc2)c2ccc3cccnc3c2O)cc1 (centres undefined)	0.071*
COc1cccc(-n2ccnc2SCC(=O)Nc2cc(C(F)(F)F)ccc2Cl)c1	0.77
c1ccc(COc2ccc(Oc3ncnc4sc5c(c34)CCCC5)cc2)cc1	1.2
O=C(Nc1ccc(Br)cc1F)C1=CCN(S(=O)(=O)c2ccccc2)CC1	1
O=S(=O)(Nc1cccc2cccnc12)c1ccccc1O	0*
COc1ccc(-c2nn(C)c3sc(C(=O)NC4CCCCC4)cc23)cc1OC	0.97
COC(=O)c1ccccc1NC(=O)C1CCCN(C(=O)c2cnn(-c3ccccc3)c2-n2cccc2)C1 (centres undefined)	0.89
COc1ccc(-c2c(C)nn3c(N4CCN(c5cccc(Cl)c5)CC4)cc(C)nc23)cc1OC	0.99
CC(C)c1ccc(NC(=O)C2CCN(S(=O)(=O)c3cccc4cccnc34)CC2)cc1	0.92
Cc1cc(NC(=O)CSc2nc(NCc3ccccc3)c3ccccc3n2)no1	1
CCc1ccc(NS(=O)(=O)c2ccc3c(c2)n(C)c(=O)c(=O)n3C)cc1	1.2
CCN(CCCNC(=O)Cc1c(C(=O)O)[nH]c2ccc(Cl)cc12)c1cccc(C)c1	1
Cc1ccc(OCCn2c(C3CC(=O)N(c4cccc(C)c4C)C3)nc3ccccc32)cc1 (centres undefined)	0.79
CCCCOc1cccc(C(=O)Nc2c(C(=O)c3ccc(Br)cc3)oc3ccccc23)c1	1.1
O=C(NCCCN1CCOCC1)c1cccc(NC2=NC3CS(=O)(=O)CC3S2)c1 (centres undefined)	1
SMILES	CBX7 AlphaScr
Oc1cccc(Nc2nnc(-c3ccc(Cl)cc3)c3ccccc23)c1	0.54
COc1ccc(Nc2nc(-c3ccccc3Cl)nc3ccccc23)cc1	1.1
CCCCOc1ccc(C(=O)Nc2ccc3nc(SCC(=O)N4CCOCC4)sc3c2)cc1	1
Cc1ccc(-c2csc(NC(=O)c3cccc(C(F)(F)F)c3)n2)c(C)c1	1
Cc1cccc(NC(=O)CSc2nccn2-c2cccc(Cl)c2)c1C	0.47*
CCOc1ccc(Nc2nc(-c3ccc(OC)c(F)c3)cs2)cc1	1
Cc1cccc2nc(-c3ccccn3)c(Nc3ccccc3)n12	0.0053*
COCCNC(=O)c1nn(-c2ccccc2OC)c(=O)c2ccccc12	1
COc1ccc(CNC(=O)CS(=O)(=O)Cc2nc(-c3ccccc3C)oc2C)cc1	0.71
COc1ccc(CCN(Cc2ccccn2)S(=O)(=O)c2ccc(Cl)cc2)cc1OC	0.94
Oc1ccccc1-c1nc(-c2ccccc2)c(-c2ccc(F)cc2)[nH]1	0.58
COc1ccc(CNc2ccc3c(c2)nc(C)n3Cc2ccccc2)cc1OC	0.4*
CC(C)(C)c1ccccc1OCC(=O)NCCc1nc2ccccc2[nH]1	0.84
O=C(CCCN1C(=O)c2cccnc2C1=O)Nc1cccc(Cl)c1	0.8
COc1cc(C)c(S(=O)(=O)NCCc2c(C)[nH]c3ccc(C)cc23)cc1C	0.38*
COc1ccc(NC(=O)[C@H](CCSC)N2Cc3ccccc3C2=O)cc1OC	0.77
COc1ccc(NC2c3ncccc3C(=O)N2Cc2ccc(F)cc2)cc1 (centres undefined)	0.64
Cn1c(C(=O)O)c(CC(=O)N2CCC(C(N)=O)CC2)c2ccccc21	1
COc1ccccc1N1CCN(c2ncnc3ccccc23)CC1	1
Cc1cccc(-n2c(-c3ccccc3F)nc3c(cnn3-c3ccccc3)c2=O)c1	0.49*
CCCCN(C)S(=O)(=O)c1ccc(C(=O)Nc2nnc(COC)o2)cc1	0.089*
CCN(CC)c1ccc(Nc2nc(-c3c(C)nc4cc(C)ccn34)cs2)cc1	0.24*
N#Cc1nc(COc2ccc(Br)cc2)oc1N1CCCCCC1	0.42*
Cn1nc(C(=O)Nc2cc(Cl)ccc2Cl)cc1C(=O)Nc1cc(Cl)ccc1Cl	0.99
Cc1ccc(-c2nc3ccccn3c2Nc2ccc3c(c2)OCCO3)cc1	1
SMILES	CBX7 AlphaScr
O=S(=O)(c1ccc(Cl)cc1)c1nc(-c2ccccc2F)oc1N1CCCCCC1	0.69
Cc1cccc(Nc2nc(-c3ccc(C(C)C)cc3)cs2)n1	0.83
CCn1c(SCC(=O)NCc2ccc(F)cc2)nnc1-c1c[nH]c2ccccc12	1.1
CCN(CC)c1cc(C)c2cc(NC(=O)CCC3CCCC3)ccc2n1	1.2
O=C1CN(S(=O)(=O)CCOc2ccccc2)CC(=O)N1CCc1ccccc1	0.99
c1cnc(Nc2nc(-c3ccncc3)cs2)nc1	1.1
Cc1ccc(NC(=O)Nc2ccc(Cc3ccncc3)cc2)cc1C	1
COc1cccc(-c2nc(-c3ccccc3)c(-c3cc([N+](=O)[O-])ccc3C)[nH]2)c1	0.47*
COc1ccc2cc(CCNC(=O)C(C)Oc3ccccc3)c(=O)[nH]c2c1 (centres undefined)	1.1
Fc1ccc(-c2cc(-c3ccccc3)nc3ncnn23)cc1	1
COc1cccc(-n2ccnc2SCC(=O)Nc2ccccc2F)c1	0.53
COc1ccccc1CCNC(=O)c1cnc2ccccn2c1=O	1.2
COc1ccc(-c2nc(-c3ccccc3)c(-c3cccs3)[nH]2)c(OC)c1	0.54
CCC(C)NC(=O)CC(C(=O)N1CCc2ccccc21)n1ccnc1 (centres undefined)	1
CCc1ccc(Nc2cc(C(=O)NC)c3ccccc3n2)cc1	0.98
CCC1CCCCN1S(=O)(=O)c1ccc(C(=O)Nc2nnc(-c3ccc(Cl)s3)o2)cc1 (centres undefined)	0.38*
O=C1c2cccnc2C(Nc2ccc(F)cc2)N1Cc1ccc(F)cc1 (centres undefined)	0.84
COc1ccc(N2Cc3cccc(C(=O)NC4CCCCCC4)c3C2=O)cc1	1
COc1ccccc1Cc1nc2ccccc2nc1SCC(=O)Nc1ccc(F)cc1F	1.1
COc1cc(CN2CCN(Cc3ccc(Cl)cc3)CC2)cc(OC)c1OC	0.79
COc1ccc(NC2c3ccccc3C(=O)N2Cc2ccccc2Cl)cc1OC (centres undefined)	0.8

Bioassay records: PubChem, Bradner/Qi Labs at DFCI
